# In PubChem BioAssay (EPA / NIEHS):
# Activity calls are given as the source filed them. Rule for the calls: active = hit-call score of the fitted dose curve at least 0.9, where 1 is the maximum; inactive = score below 0.9.
# Key:
# Conditions in all cases: mRNA level, 48 h; actives raise or lower the signal
# [1] = read-out: Potassium channel subfamily K member 1 (KCNK1), KCNK1 (gene 3775); experiment: LTEA_HepaRG_KCNK1: Life Technologies and Expression Analysis (LTEA) Assay for Potassium channel subfamily K member 1 (KCNK1) using HepaRG (AID 2283511)
# Method in brief: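 KCNK1 transcript measured by TaqMan qRT-PCR against three housekeeping genes, after HepaRG cells were treated 48 h with eight half-log concentrations (top 100 uM, 0.5% DMSO). Curves fitted bidirectionally relative to vehicle.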
# [2] = read-out: Keratin 19 (KRT19), KRT19 (gene 3880); experiment: LTEA_HepaRG_KRT19: Life Technologies and Expression Analysis (LTEA) Assay for Keratin 19 (KRT19) using HepaRG (AID 2283512)
# Method in brief: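 Differentiated HepaRG cells in serum-free induction medium, exposed 48 h in duplicate to 8 half-log concentrations up to 100 uM in 0.5% DMSO. KRT19 mRNA by qRT-PCR, normalized to ACTB, GAPDH, POLR2A; bidirectional fit vs DMSO.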
# [3] = read-out: JUN Transcription Factor, JUN (gene 3725); experiment: LTEA_HepaRG_JUN: Life Technologies and Expression Analysis (LTEA) Assay for JUN Transcription Factor using HepaRG (AID 2283513)
# Method in brief: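 Gene-expression endpoint: JUN mRNA (qRT-PCR, normalized to three reference genes) in HepaRG cultures treated 48 h with chemicals, duplicate wells, 100 uM maximum with half-log dilutions; bidirectional fitting relative to 0.5% DMSO.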
# [4] = read-out: Lipase C (LIPC), LIPC (gene 3990); experiment: LTEA_HepaRG_LIPC: Life Technologies and Expression Analysis (LTEA) Assay for Lipase C (LIPC) using HepaRG (AID 2283514)
# Method in brief: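 LIPC expression was quantified by qRT-PCR against three housekeeping genes (ACTB, GAPDH, POLR2A). Differentiated human HepaRG cells received eight half-log doses (top 100 uM, 0.5% DMSO) in duplicate for 48 h; fitting bidirectional relative to DMSO.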
# [5] = read-out: Lipoprotein lipase (LPL), LPL (gene 4023); experiment: LTEA_HepaRG_LPL: Life Technologies and Expression Analysis (LTEA) Assay for Lipoprotein lipase (LPL) using HepaRG (AID 2283515)
# Method in brief: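 LPL transcript levels quantified by TaqMan qRT-PCR against three housekeeping genes after 48 h chemical treatment of HepaRG cells. Eight-point half-log series from 100 uM in 0.5% DMSO, tested in duplicate; bidirectional fitting versus vehicle.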
# [6] = read-out: MicroRNA 122 (MIR122), gene 406906; experiment: LTEA_HepaRG_MIR122: Life Technologies and Expression Analysis (LTEA) Assay for MicroRNA 122 (MIR122) using HepaRG (AID 2283516); note: the transcript read is the microRNA miR-122
# Method in brief: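 Changes in transcript abundance, up or down relative to 0.5% DMSO vehicle, were scored after 48 h chemical treatment of HepaRG cells (maximum 100 uM). Quantification used TaqMan qRT-PCR normalized to housekeeping genes.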
# [7] = read-out: matrix metalloproteinase-10 (MMP10), MMP10 (gene 4319); experiment: LTEA_HepaRG_MMP10: Life Technologies and Expression Analysis (LTEA) Assay for matrix metalloproteinase-10 (MMP10) using HepaRG (AID 2283517)
# Method in brief: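 Expression measured by TaqMan qRT-PCR with ACTB/GAPDH/POLR2A normalisation after 48 h chemical exposure of HepaRG cells. Eight half-log concentrations, top 100 uM, 0.5% DMSO vehicle, duplicates; gain or loss fitted against vehicle.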
# MYC, MYC (gene 4609) = experiment: LTEA_HepaRG_MYC: Life Technologies and Expression Analysis (LTEA) Assay for MYC using HepaRG (AID 2283518)
# Method in brief: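 Differentiated HepaRG cells exposed 48 h in serum-free induction medium to 8 concentrations (top 100 uM, half-log steps; 0.5% DMSO), duplicate. MYC mRNA measured by Fluidigm qRT-PCR, normalized to ACTB, GAPDH, POLR2A; bidirectional fit versus DMSO.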
# [8] = read-out: Paternally Expressed 10 (PEG10), PEG10 (gene 23089); experiment: LTEA_HepaRG_PEG10: Life Technologies and Expression Analysis (LTEA) Assay for Paternally Expressed 10 (PEG10) using HepaRG (AID 2283520);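 for AC50: PEG10 transcript by qRT-PCR normalised to ACTB GAPDH and POLR2A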
# Method in brief: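 After 48 h exposure of differentiated HepaRG cells (0.5% DMSO vehicle, eight concentrations up to 100 uM, duplicates), PEG10 mRNA was measured by TaqMan qRT-PCR. Values were normalised to endogenous control genes and analysed bidirectionally against vehicle.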
# [9] = read-out: matrix metalloproteinase-3 (MMP3), MMP3 (gene 4314); experiment: LTEA_HepaRG_MMP3: Life Technologies and Expression Analysis (LTEA) Assay for matrix metalloproteinase-3 (MMP3) using HepaRG (AID 2283519)
# Method in brief: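 Fluidigm-based TaqMan qRT-PCR, normalized to ACTB, GAPDH and POLR2A and fitted bidirectionally versus 0.5% DMSO, measured transcript levels. Treatment: duplicate 48 h exposures of HepaRG cells, ~100,000/well, to eight half-log concentrations topping at 100 uM.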
structure (smiles),measurement,setting,value
CCO[Si](CCCNC(N)=O)(OCC)OCC,outcome,[1],inactive
same,outcome,[2],inactive
same,outcome,[3],inactive
same,outcome,[4],inactive
same,outcome,[5],inactive
same,outcome,[6],inactive
same,outcome,[7],inactive
same,outcome,"MYC, MYC (gene 4609)",inactive
same,outcome,[8],inactive
CCOC(=O)O[C@H](C)OC(=O)c1ccc2c(c1)cc(C(=O)NC1CCN(C(C)C)CC1)n2Cc1cc(-c2ccc(Cl)s2)on1,outcome,[1],inactive
same,outcome,[2],inactive
same,outcome,[3],inactive
same,outcome,[4],inactive
same,outcome,[5],inactive
same,outcome,[6],inactive
same,outcome,[7],inactive
same,outcome,"MYC, MYC (gene 4609)",inactive
same,outcome,[8],inactive
Oc1ccccc1,outcome,[1],inactive
same,outcome,[2],inactive
same,outcome,[3],inactive
same,outcome,[4],inactive
same,outcome,[7],inactive
same,outcome,"MYC, MYC (gene 4609)",inactive
same,outcome,[8],inactive
O=C(O)c1ccccc1C(=O)OCc1ccccc1,outcome,[1],inactive
same,outcome,[2],inactive
same,outcome,[3],inactive
same,outcome,[4],inactive
same,outcome,[5],inactive
same,outcome,[7],inactive
same,outcome,"MYC, MYC (gene 4609)",inactive
same,outcome,[9],inactive
same,outcome,[8],inactive
c1ccc(C[n+]2cccc3ccccc32)cc1,outcome,[1],inactive
same,AC50,[2],28.6 µM (active)
same,outcome,[3],inactive
same,AC50,[4],32 µM (active)
same,outcome,[7],inactive
same,AC50,"MYC, MYC (gene 4609)",34.6 µM (active)
same,outcome,[8],inactive
O=C=NCCCCCCN=C=O,outcome,[1],inactive
same,outcome,[2],inactive
same,outcome,[3],inactive
same,outcome,[4],inactive
same,outcome,[5],inactive
same,outcome,[6],inactive
same,outcome,[7],inactive
same,outcome,"MYC, MYC (gene 4609)",inactive
same,outcome,[9],inactive
same,outcome,[8],inactive
CN(C)C(=O)C1(N2CCCCC2)CCN(CC[C@@]2(c3ccc(Cl)c(Cl)c3)CN(C(=O)c3ccccc3)CCO2)CC1,AC50,[1],14.9 µM (active)
same,outcome,[2],inactive
same,AC50,[3],31 µM (active)
same,outcome,[4],inactive
same,AC50,[6],10.9 µM (active)
same,AC50,[7],77.1 µM (active)
same,AC50,"MYC, MYC (gene 4609)",21.4 µM (active)
same,outcome,[8],inactive
CCN(Cc1cccc(S(=O)(=O)O)c1)c1ccc(C(=C2C=CC(=[N+](CC)Cc3cccc(S(=O)(=O)O)c3)C=C2)c2ccccc2S(=O)(=O)[O-])cc1,outcome,[1],inactive
same,outcome,[2],inactive
same,outcome,[3],inactive
same,outcome,[4],inactive
same,outcome,[5],inactive
same,outcome,[7],inactive
same,outcome,"MYC, MYC (gene 4609)",inactive
same,outcome,[8],inactive
Clc1cc(Cl)c2c(c1)N=C1CCCCCN1C2,outcome,[1],inactive
same,outcome,[2],inactive
same,outcome,[3],inactive
same,outcome,[4],inactive
same,outcome,[7],inactive
same,outcome,"MYC, MYC (gene 4609)",inactive
same,outcome,[9],inactive
same,outcome,[8],inactive
CN1C(=O)CC[C@H]1c1cccnc1,outcome,[1],inactive
same,outcome,[2],inactive
same,outcome,[3],inactive
same,outcome,[4],inactive
same,outcome,[5],inactive
same,outcome,[7],inactive
same,outcome,"MYC, MYC (gene 4609)",inactive
same,outcome,[8],inactive
CCCCCCCCOc1ccc(C(=O)c2ccccc2)c(O)c1,outcome,[1],inactive
same,outcome,[2],inactive
same,outcome,[3],inactive
same,outcome,[5],inactive
same,outcome,[6],inactive
same,outcome,[7],inactive
same,outcome,"MYC, MYC (gene 4609)",inactive
same,outcome,[9],inactive
same,outcome,[8],inactive
CCCOC(=O)c1cc(O)c(O)c(O)c1,outcome,[1],inactive
same,outcome,[2],inactive
same,outcome,[3],inactive
same,outcome,[4],inactive
same,outcome,[7],inactive
same,outcome,"MYC, MYC (gene 4609)",inactive
same,outcome,[8],inactive
CN(C[C@@H](CC[N+]12CCC(C3CCCCC3)(CC1)CC2)c1ccc(Cl)c(Cl)c1)C(=O)c1cc(C(F)(F)F)cc(C(F)(F)F)c1,AC50,[1],15.8 µM (active)
same,AC50,[2],26.4 µM (active)
same,AC50,[3],88.5 µM (active)
same,AC50,[4],15.8 µM (active)
same,AC50,[7],9.43 µM (active)
same,AC50,"MYC, MYC (gene 4609)",87.2 µM (active)
same,outcome,[9],inactive
same,AC50,[8],28.7 µM (active)
CCCCCCCCCCCCO,outcome,[1],inactive
same,outcome,[2],inactive
same,outcome,[3],inactive
same,outcome,[5],inactive
same,outcome,[6],inactive
same,outcome,[7],inactive
same,outcome,"MYC, MYC (gene 4609)",inactive
same,outcome,[9],inactive
same,outcome,[8],inactive
CCCC(=O)OCCC(C)C,outcome,[1],inactive
same,outcome,[2],inactive
same,outcome,[3],inactive
same,outcome,[4],inactive
same,outcome,[6],inactive
same,outcome,[7],inactive
same,outcome,"MYC, MYC (gene 4609)",inactive
same,outcome,[8],inactive
CC(O)CC(C)(C)O (centres undefined),outcome,[1],inactive
same,outcome,[2],inactive
same,outcome,[3],inactive
same,outcome,[4],inactive
same,outcome,[6],inactive
same,outcome,[7],inactive
same,outcome,"MYC, MYC (gene 4609)",inactive
same,outcome,[9],inactive
same,outcome,[8],inactive
Cc1cc(F)ccc1-c1cc(N2CC[C@@H](O)[C@H]2CO)ncc1N(C)C(=O)C(C)(C)c1cc(C(F)(F)F)cc(C(F)(F)F)c1,outcome,[1],inactive
same,outcome,[2],inactive
same,AC50,[3],74.8 µM (active)
same,AC50,[4],18.6 µM (active)
same,AC50,[7],68.7 µM (active)
same,AC50,"MYC, MYC (gene 4609)",17.3 µM (active)
same,outcome,[8],inactive
CCCCCCCCCC(=O)O,outcome,[1],inactive
same,outcome,[2],inactive
same,outcome,[3],inactive
same,outcome,[5],inactive
same,outcome,[6],inactive
same,outcome,[7],inactive
same,outcome,"MYC, MYC (gene 4609)",inactive
same,outcome,[9],inactive
same,outcome,[8],inactive
